Measurements: the supplement of paper PMC10849652
The full data set covers some 8,800 targets. This sample favours those with a hit. About 0.5% of all pairs of compound and target were hits. Values without a mark were called inactive.

Tests used:
Assay in all cases: log2 fold change, soluble protein after heating vs DMSO (PISA); higher = thermal stabilisation; K562 lysate, 10 uM; active = over 0.2 and 3.5 SD of the protein, either way, in both replicates (recomputed)
nilotinib = compound: Cc1cn(-c2cc(NC(=O)c3ccc(C)c(Nc4nccc(-c5cccnc5)n4)c3)cc(C(F)(F)F)c2)cn1 [nilotinib]
Summary of the method: (§1)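 Thermal stability, expressed as log-two fold change relative to solvent controls, is given from duplicates. Crude K562 extract in PBS pH 7.4 with 1 mM MgCl2, at 1 mg/mL protein, was treated with 10 μM compound for 30 min and heated in aliquots for 3 min across 48°C-58°C. After pooling, adjustment to 0.5% NP-40 at 4°C and centrifugation at 21,000xg for 90 min, supernatant protein was measured by TMTpro 16plex LC-MS/MS with channel sums equalised.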

[1] = compound: Cc1nc(Nc2n[nH]c3c2CN(C(=O)N[C@H](CN(C)C)c2ccccc2)C3(C)C)c2sccc2n1
Summary of the method: as §1

[2] = compound: Cc1ncc(-c2ccnc(Nc3ccc(S(C)(=O)=O)cc3)n2)n1C(C)C
Summary of the method: as §1

quisinostat = compound: Cn1cc(CNCC2CCN(c3ncc(C(=O)NO)cn3)CC2)c2ccccc21 [quisinostat]
Summary of the method: as §1

tipifarnib = compound: Cn1cncc1[C@@](N)(c1ccc(Cl)cc1)c1ccc2c(c1)c(-c1cccc(Cl)c1)cc(=O)n2C [tipifarnib]
Summary of the method: as §1

[3] = compound: NC(=O)Nc1cc(-c2cccc(F)c2)sc1C(=O)N[C@H]1CCCNC1
Summary of the method: as §1

[4] = compound: O=C1NC(=O)C(c2cnc3ccccn23)=C1c1cn2c3c(cc(F)cc13)CN(C(=O)N1CCCCC1)CC2
Summary of the method: as §1

dasatinib = compound: Cc1nc(Nc2ncc(C(=O)Nc3c(C)cccc3Cl)s2)cc(N2CCN(CCO)CC2)n1 [dasatinib]
Summary of the method: as §1

[5] = compound: Cn1cc(-c2ccc3c(c2)CCN3C(=O)Cc2cccc(C(F)(F)F)c2)c2c(N)ncnc21
Summary of the method: as §1

[6] = compound: NC(=O)c1cnc(N[C@@H]2CCCC[C@@H]2N)nc1Nc1cccc(-n2nccn2)c1
Summary of the method: as §1

[7] = compound: NC1(c2ccc(-c3nc4ccn5c(=O)[nH]nc5c4cc3-c3ccccc3)cc2)CCC1
Summary of the method: as §1

vorinostat = compound: O=C(CCCCCCC(=O)Nc1ccccc1)NO [vorinostat]
Summary of the method: as §1

silmitasertib = compound: O=C(O)c1ccc2c(c1)nc(Nc1cccc(Cl)c1)c1ccncc12 [silmitasertib]
Summary of the method: as §1

[8] = compound: NCC(=O)Nc1ccc(-n2nc(C(F)(F)F)cc2-c2ccc3c(ccc4ccccc43)c2)cc1
Summary of the method: as §1

entospletinib = compound: c1cn2cc(-c3ccc4cn[nH]c4c3)nc(Nc3ccc(N4CCOCC4)cc3)c2n1 [entospletinib]
Summary of the method: as §1

UniProt Q14157, sequence (Q14157 whole entry, looked up): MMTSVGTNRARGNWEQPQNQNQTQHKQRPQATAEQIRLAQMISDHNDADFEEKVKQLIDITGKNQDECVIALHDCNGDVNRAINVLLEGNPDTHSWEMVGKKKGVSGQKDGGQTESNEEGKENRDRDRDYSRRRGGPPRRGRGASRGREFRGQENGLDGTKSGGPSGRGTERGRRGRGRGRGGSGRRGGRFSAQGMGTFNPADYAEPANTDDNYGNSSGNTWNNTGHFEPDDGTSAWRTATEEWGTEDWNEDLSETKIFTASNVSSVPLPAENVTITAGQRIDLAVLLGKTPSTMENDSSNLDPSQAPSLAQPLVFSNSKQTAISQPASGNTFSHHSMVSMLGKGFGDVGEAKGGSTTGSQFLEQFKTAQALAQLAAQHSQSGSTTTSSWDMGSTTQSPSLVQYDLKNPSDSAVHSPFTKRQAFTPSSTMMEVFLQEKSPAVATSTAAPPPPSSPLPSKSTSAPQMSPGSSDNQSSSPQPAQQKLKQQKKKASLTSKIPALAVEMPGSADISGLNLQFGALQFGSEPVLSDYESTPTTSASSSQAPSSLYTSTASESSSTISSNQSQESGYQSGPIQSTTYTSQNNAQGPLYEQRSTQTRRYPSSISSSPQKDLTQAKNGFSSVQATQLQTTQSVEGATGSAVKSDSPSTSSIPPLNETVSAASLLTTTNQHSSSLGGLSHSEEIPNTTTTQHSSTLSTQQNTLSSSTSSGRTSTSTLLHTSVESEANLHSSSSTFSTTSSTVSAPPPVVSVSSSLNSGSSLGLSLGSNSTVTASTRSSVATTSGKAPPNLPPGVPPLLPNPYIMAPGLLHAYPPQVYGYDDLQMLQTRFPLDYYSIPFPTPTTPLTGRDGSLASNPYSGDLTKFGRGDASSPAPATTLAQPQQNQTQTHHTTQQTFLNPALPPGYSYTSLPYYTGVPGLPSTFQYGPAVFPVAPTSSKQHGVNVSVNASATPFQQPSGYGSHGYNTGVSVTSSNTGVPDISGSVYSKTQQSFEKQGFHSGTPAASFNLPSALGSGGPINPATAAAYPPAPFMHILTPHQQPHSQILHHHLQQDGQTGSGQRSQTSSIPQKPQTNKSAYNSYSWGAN
UniProt O75382, sequence (O75382 whole entry, looked up): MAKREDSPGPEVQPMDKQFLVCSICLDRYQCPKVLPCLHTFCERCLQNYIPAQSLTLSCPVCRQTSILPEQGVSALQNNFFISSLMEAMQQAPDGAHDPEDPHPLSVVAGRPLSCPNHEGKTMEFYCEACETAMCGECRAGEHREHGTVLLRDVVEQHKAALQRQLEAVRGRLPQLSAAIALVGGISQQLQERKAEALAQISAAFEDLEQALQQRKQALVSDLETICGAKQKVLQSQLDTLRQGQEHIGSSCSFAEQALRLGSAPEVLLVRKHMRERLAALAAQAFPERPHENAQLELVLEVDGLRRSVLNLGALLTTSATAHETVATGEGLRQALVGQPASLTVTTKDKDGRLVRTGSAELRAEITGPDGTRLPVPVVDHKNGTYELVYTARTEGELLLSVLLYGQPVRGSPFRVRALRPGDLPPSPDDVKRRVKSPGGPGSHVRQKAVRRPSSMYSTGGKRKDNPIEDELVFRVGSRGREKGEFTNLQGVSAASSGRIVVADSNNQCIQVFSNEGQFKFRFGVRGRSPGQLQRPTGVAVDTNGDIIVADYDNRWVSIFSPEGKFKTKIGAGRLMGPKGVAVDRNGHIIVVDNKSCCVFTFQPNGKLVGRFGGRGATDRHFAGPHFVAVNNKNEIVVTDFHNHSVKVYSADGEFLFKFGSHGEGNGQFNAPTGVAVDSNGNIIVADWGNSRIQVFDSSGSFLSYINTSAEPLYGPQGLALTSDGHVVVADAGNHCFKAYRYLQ
UniProt Q6P9G4, sequence (Q6P9G4 whole entry, looked up): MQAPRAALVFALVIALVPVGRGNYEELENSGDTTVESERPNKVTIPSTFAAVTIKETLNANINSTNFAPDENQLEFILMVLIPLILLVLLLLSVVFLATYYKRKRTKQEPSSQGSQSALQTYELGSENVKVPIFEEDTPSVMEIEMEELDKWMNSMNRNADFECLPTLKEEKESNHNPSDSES
UniProt P36897, sequence (P36897 whole entry, looked up): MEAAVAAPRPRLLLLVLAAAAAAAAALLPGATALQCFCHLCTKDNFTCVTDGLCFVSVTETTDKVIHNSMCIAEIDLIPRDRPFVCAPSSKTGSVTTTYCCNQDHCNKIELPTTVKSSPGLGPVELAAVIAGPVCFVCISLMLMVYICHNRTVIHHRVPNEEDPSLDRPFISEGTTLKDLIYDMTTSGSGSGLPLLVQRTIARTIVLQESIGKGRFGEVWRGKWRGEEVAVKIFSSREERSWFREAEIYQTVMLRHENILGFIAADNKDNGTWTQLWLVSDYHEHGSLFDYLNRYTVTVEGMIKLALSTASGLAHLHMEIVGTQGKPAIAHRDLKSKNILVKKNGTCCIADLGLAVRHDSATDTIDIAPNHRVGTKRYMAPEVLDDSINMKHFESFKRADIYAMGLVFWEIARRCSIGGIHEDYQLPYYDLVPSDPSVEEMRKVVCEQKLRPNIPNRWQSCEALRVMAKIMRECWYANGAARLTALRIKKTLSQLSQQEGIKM
UniProt Q9NRX6, sequence (Q9NRX6 whole entry, looked up): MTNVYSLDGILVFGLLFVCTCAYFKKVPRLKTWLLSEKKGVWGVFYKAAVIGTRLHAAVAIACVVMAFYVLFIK
UniProt Q9NPG3, sequence (Q9NPG3 whole entry, looked up): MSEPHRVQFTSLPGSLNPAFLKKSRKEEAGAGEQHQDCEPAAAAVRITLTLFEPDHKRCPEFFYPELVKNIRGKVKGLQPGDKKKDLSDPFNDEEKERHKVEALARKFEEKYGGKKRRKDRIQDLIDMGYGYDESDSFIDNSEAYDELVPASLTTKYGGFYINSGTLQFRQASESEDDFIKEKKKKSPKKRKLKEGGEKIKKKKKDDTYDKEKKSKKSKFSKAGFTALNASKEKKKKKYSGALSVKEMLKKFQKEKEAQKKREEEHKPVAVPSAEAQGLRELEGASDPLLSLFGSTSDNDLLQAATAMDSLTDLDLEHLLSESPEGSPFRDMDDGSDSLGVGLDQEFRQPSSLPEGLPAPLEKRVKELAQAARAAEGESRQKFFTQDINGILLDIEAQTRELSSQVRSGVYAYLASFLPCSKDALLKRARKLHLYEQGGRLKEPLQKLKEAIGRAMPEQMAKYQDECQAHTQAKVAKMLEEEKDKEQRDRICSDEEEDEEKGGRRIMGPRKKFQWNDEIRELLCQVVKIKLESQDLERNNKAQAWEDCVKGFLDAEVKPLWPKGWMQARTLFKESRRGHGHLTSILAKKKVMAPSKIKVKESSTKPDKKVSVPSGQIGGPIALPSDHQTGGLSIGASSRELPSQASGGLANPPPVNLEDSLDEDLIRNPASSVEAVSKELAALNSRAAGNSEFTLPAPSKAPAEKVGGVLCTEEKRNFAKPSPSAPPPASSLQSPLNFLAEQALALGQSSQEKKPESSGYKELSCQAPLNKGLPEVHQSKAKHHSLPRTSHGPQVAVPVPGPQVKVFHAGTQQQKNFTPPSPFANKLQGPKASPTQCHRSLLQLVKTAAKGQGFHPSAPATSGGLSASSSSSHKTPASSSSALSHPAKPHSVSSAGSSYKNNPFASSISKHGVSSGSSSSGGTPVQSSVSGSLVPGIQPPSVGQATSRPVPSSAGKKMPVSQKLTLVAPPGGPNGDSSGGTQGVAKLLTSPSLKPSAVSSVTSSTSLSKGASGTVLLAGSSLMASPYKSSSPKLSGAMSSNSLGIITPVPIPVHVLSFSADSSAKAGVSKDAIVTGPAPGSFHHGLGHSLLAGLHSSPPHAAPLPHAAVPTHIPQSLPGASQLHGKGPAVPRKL
UniProt P0C1Z6, sequence (P0C1Z6 whole entry, looked up): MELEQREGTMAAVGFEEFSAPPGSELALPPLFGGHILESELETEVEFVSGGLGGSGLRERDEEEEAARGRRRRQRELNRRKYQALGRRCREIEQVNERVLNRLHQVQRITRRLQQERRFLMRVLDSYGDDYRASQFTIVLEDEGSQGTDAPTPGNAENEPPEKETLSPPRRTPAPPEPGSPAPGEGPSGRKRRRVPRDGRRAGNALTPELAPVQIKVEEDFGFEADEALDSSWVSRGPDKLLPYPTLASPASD
UniProt Q8TDI8, sequence (Q8TDI8 whole entry, looked up): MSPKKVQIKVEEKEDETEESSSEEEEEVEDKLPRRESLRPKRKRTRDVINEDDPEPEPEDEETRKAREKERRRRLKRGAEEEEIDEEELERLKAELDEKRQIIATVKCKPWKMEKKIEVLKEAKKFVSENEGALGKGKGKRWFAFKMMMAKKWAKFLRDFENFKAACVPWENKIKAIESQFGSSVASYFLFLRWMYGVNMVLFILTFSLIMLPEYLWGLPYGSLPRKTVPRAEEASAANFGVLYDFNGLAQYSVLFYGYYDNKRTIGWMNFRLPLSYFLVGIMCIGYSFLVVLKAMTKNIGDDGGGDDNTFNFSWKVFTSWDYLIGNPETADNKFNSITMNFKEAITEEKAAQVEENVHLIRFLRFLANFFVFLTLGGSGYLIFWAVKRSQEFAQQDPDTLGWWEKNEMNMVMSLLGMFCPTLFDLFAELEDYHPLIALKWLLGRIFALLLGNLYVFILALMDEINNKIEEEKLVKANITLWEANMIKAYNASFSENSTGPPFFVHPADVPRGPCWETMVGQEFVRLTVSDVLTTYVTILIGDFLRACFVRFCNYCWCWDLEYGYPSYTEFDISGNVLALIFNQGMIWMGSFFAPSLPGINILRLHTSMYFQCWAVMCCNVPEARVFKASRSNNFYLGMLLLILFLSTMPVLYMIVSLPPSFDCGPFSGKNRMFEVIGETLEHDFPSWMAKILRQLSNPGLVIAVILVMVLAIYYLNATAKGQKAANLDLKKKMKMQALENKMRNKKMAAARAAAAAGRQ
UniProt Q96LJ8, sequence (Q96LJ8 whole entry, looked up): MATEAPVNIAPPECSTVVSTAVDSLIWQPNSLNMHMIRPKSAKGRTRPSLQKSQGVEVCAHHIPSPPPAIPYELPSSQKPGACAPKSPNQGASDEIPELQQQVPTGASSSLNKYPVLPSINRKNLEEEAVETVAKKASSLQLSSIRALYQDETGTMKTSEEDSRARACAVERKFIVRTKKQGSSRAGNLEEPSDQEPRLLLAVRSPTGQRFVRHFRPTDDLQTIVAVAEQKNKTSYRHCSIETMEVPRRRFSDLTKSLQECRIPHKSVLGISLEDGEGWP

| Target | log2 fold change (nilotinib) | log2 fold change [1] | log2 fold change [2] | log2 fold change (quisinostat) | log2 fold change (tipifarnib) | log2 fold change [3] | log2 fold change [4] | log2 fold change (dasatinib) | log2 fold change [5] | log2 fold change [6] | log2 fold change [7] | log2 fold change (vorinostat) | log2 fold change (silmitasertib) | log2 fold change [8] | log2 fold change (entospletinib) |
| --- | --- | --- | --- | --- | --- | --- | --- | --- | --- | --- | --- | --- | --- | --- | --- |
| UBAP2L isoform 1 (UniProt Q14157) | -0.03 | -0.081 | 0.09 | 0.613 | -0.067 | 0.081 | 0.088 |  |  |  |  |  |  |  |  |
| UBAP2 (UniProt Q5JV08) | -0.211 | 0.172 | 0.104 |  | 0.133 |  |  |  |  |  |  |  |  |  |  |
| TFPT (UniProt P0C1Z6) |  |  |  |  |  |  |  | 0.009 | 0.006 | 0.023 | -0.002 | 0.289 | -0.18 |  |  |
| TNIK isoform 5 (UniProt Q9UKE5) |  |  |  | -0.218 |  | 0.539 (active) | -0.134 | 0.187 | 0.019 | 0.019 |  |  |  |  |  |
| TCF20 (UniProt Q9UGU0) |  |  |  | 0.193 |  | -0.006 | -0.056 | 0.001 | -0.057 | 0.11 | 0.068 | -0.067 | 0.054 |  |  |
| TMEM161B (UniProt Q8NDZ6) | 0.419 (active) | -0.014 | 0.053 | -0.07 | -0.117 | 0.046 | 0.019 |  |  | -0.005 | -0.064 | 0.225 | 0 | -0.084 | -0.026 |
| TFAP4 (UniProt Q01664) | 0.18 | 0.155 | 0 | 0.006 | -0.066 | -0.036 | 0.01 |  |  | -0.218 | -0.001 | 0.051 | -0.196 | 0.005 | -0.086 |
| UBXN10 (UniProt Q96LJ8) |  |  |  | -0.028 |  | 0.035 | -0.002 | -0.007 | 0.008 | 0.078 | 0.014 | -0.321 (active) | -0.005 | -0.018 | 0 |
| TRIM3 (UniProt O75382) |  |  |  |  |  |  |  |  |  | 0.623 | 0.146 | -0.055 | -0.179 | -0.304 | -0.056 |
| TNIK (UniProt C9J338) |  |  |  | -0.292 |  | -0.043 | 0.006 | -0.055 | -0.043 | 0.015 | -0.068 | 0.103 | -0.023 | 0.195 | -0.049 |
| TUBB4A (UniProt M0QYM7) | -0.029 | -0.009 | 0.039 | -0.116 | 0.013 | 0.107 | -0.062 |  |  | -0.048 | 0.126 | -0.431 | 0.01 | 0.128 | 0.032 |
| TUBB6 (UniProt K7ES63) | -0.051 | 0.112 | -0.155 | -0.267 | 0.08 | 0.049 | -0.164 |  |  | 0.08 | -0.008 | -0.414 | 0.013 | -0.062 | -0.11 |
| TXNRD2 isoform 3 (UniProt Q9NNW7) |  |  |  |  |  |  |  |  |  |  | -0.228 | -0.94 (active) | -0.194 |  |  |
| TRPM4 (UniProt Q8TD43) |  |  |  | -0.01 |  | 0.111 | -0.078 | -0.02 | -0.099 |  | 0.089 | 0.161 | -0.091 |  |  |
| TMPO isoform 2 (UniProt P42167) |  |  |  |  |  |  |  | -0.042 | -0.072 |  |  |  |  | -0.066 | 0.032 |
| TFPI isoform 2 (UniProt P10646) |  |  |  | -0.087 |  | 0.082 | 0.019 |  |  |  |  |  |  | 0.184 |  |
| TMC1 (UniProt Q8TDI8) | -0.073 | -0.049 | -0.28 | -0.552 (active) | 0.015 | -0.058 | -0.337 |  |  | -0.006 | 0 | -0.121 | 0.02 | 0.015 | 0.012 |
| TEC (UniProt P42680) | -0.047 | 0.099 | 0.019 |  | 0.116 |  |  |  |  | -0.039 |  |  |  | -1.05 (active) | 0.037 |
| TGFBR1 isoform 2 (UniProt P36897) |  |  |  |  |  |  |  |  | -0.03 |  | -0.117 | 0 | 0.076 |  | -0.004 |
| TCF3 isoform 2 (UniProt P15923) |  |  |  | -0.05 |  | -0.005 | 0.043 |  |  |  | -0.068 | -0.196 | -0.056 |  |  |
| TMEM167B (UniProt Q9NRX6) | 0.006 | 0.031 | 0.014 | -0.016 | -0.013 | 0.027 | -0.033 |  |  | 0.005 | -0.019 | 0 | 0.009 | 0.019 | 0.031 |
| TMEM154 (UniProt Q6P9G4) |  |  |  | 0.103 |  | -0.101 | 0.008 | 0.058 | 0.07 |  |  |  |  |  | -0.056 |
| UBAP2L (UniProt F8W726) |  |  |  | 0.11 |  | 0.043 | 0.021 |  |  | 0.099 |  |  |  | 0.062 |  |
| TLE3 (UniProt H0YL70) |  |  |  |  |  |  |  | 0.077 | 0.05 |  |  |  |  |  |  |
| UCHL5 (UniProt Q5LJA9) |  |  |  | -0.186 |  | -0.024 | -0.086 | -0.214 | -0.075 | 0.009 | 0.006 | -0.361 (active) | 0.004 | -0.017 | -0.011 |
| UBN1 (UniProt Q9NPG3) |  |  |  | 0.114 |  | -0.053 | -0.463 | 0.208 | 0.055 | 0.001 |  |  |  | 0.048 | -0.034 |
| TMEM177 (UniProt Q53S58) |  |  |  | -0.018 |  | 0.036 | 0.034 |  |  | 0.029 | 0.067 | -0.012 | -0.035 | -0.183 | 0.005 |
| THAP9 (UniProt Q9H5L6) |  |  |  | -0.455 |  | 0.07 | 0.09 | 0.025 | -0.032 | 0.179 |  |  |  | 0.207 | 0.059 |
| TMEM132A isoform 2 (UniProt Q24JP5) |  |  |  | -0.022 |  | 0.087 | 0.227 |  |  | 0.724 | -0.014 | -0.156 | 0.351 |  | -0.089 |
